Data: PubChem BioAssay (NCATS)
Records with an inconclusive call do not appear. Active and inactive are the calls of the source. Calls come from the whole dose curve; as a rule, active = well fitted inhibition curve with a large enough effect; inconclusive = small, poorly fitted or top-dose-only effect; inactive = flat fitted curve, though single readings scatter.

How the values were obtained:
KB-3-1 = experiment: Cytotoxic Profiling of Annotated Libraries Using Quantitative High-Throughput Screening (AID 1296008); conditions: Five cell lines viability, CellTiter-Glo ATP luminescence, 48-72 h; max response: hits give low values; note: potency is the fitted concentration of half-maximal effect; for max response: % is set by controls: 0 for no effect and ±100 for the full control effect
In short: (§1)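 Compounds were pin-transferred onto cells and incubated 48 or 72 hr at 37 degree Celsius, 95% humidity. CellTiter-Glo was added, plates sat 10 min at room temperature, then ATP-coupled luminescence was imaged as the viability read-out.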

NIH3T3 = experiment: as above; conditions: Five cell lines viability, CellTiter-Glo ATP luminescence, 48-72 h; max response: hits give low values
In short: as §1

HEK293T = experiment: qHTS assay to identify novel small-molecules to repurpose for Merkel cell carcinoma treatment (AID 1296009); conditions: MCC and control cell lines, CellTiter-Glo viability, 72 h; at 44.8 µM (top of the series) unless noted
In short: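 Cells exposed to NPC (8-point) and MIPE (11-point) compound dilutions for 72 hr at 37 degree celsius; viability read by CellTiter-Glo luminescence, normalized to no-cell and DMSO in-plate controls.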
Note: nearly all actives have a fitted effect of over 60% in size.

CC/C=C\CCO[C@@H]1O[C@H](CO[C@@H]2OC[C@H](O)[C@H](O)[C@H]2O)[C@@H](O)[C@H](O)[C@H]1O
outcome (KB-3-1): inactive | max response (NIH3T3): -20.8% (inactive) | outcome (HEK293T): inactive

CCCCOC(=O)NC(=O)C1c2ccccc2Oc2ccccc21
max response (KB-3-1): 2.73% (inactive) | max response (NIH3T3): -5.65% (inactive) | outcome (HEK293T): inactive

CCc1c(C)nc2c(-c3cnn(-c4cc(CO)ccn4)c3)c[nH]n2c1=O
max response (KB-3-1): -1.88% (inactive) | max response (NIH3T3): -6.61% (inactive) | outcome (HEK293T): inactive

O=C1NC(Cc2c[nH]c3ccccc23)C(=O)NC1Cc1c[nH]c2ccccc12 (stereo not given)
outcome (KB-3-1): inactive | max response (NIH3T3): -2.22% (inactive) | outcome (HEK293T): inactive

CC1C=CC2CCCCC2C1CCC1CC(O)CC(=O)O1 (stereo not given)
max response (KB-3-1): 3.85% (inactive) | max response (NIH3T3): -16% (inactive) | outcome (HEK293T): inactive

CC1(C)C[C@H](O)C[C@@]2(C)OC(=O)C=C12
outcome (KB-3-1): inactive | max response (NIH3T3): 2.91% (inactive) | outcome (HEK293T): inactive [at 92 µM]

Cc1c[nH]c2nccc(Oc3c(F)cc(Nc4cc(Cl)nc(N)n4)cc3F)c12
Potency (KB-3-1): 1.46 µM (active) | Potency (NIH3T3): 10.3 µM (active)

CC(C)=CCC[C@](C)(O[C@@H]1O[C@H](CO)[C@@H](O)[C@H](O)[C@H]1O)[C@H]1CC[C@]2(C)[C@@H]1[C@H](O)CC1[C@@]3(C)CC[C@H](O)C(C)(C)C3[C@@H](O[C@@H]3O[C@H](CO)[C@@H](O)[C@H](O)[C@H]3O[C@@H]3OC[C@@H](O)[C@H](O)[C@H]3O)C[C@]12C (stereo not given in full)
max response (KB-3-1): -9.18% (inactive) | max response (NIH3T3): -2.19% (inactive)

COC(=O)C1=CO[C@@H](O[C@@H]2O[C@H](CO)[C@@H](O)[C@H](O)[C@H]2O)[C@@H]2C(CO)=CC[C@]12O
max response (KB-3-1): 9.91% (inactive) | max response (NIH3T3): 1.93% (inactive) | outcome (HEK293T): inactive [at 17.4 µM]
